Bioassay records (PubChem)
Most compounds without a hit are left out; they make up all but 2.9% or so of the library.
DRD3 agonist – D3 dopamine receptor (human) agonism. P35462. D3R DiscoveRx beta-arrestin cells, luminescence, 90 min. max activation, %. actives 0.58% (n = 410,000). AID 652048; in the data active = max activation above about 30%; note: 0% is about no effect
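Agonist mode: compounds and dopamine controls were applied to plated cells for 90 min at 37 degrees C after an overnight attachment at 1500 cells/well. Luminescent read-out followed 30 - 60 minutes at room temperature with DiscoveRx detection reagent.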
DRD3 antagonist – blocks the human D3 dopamine receptor. actives 2.5% (n = 360,000). max response, negative = inhibition, %. AID 652054. P35462. D3R cells, DiscoveRx beta-arrestin luminescence, antagonist mode; stronger effect = lower value; in the data active = max response below about -50%; inconclusive = no clear call, values can overlap the other calls; note: % is set by controls: 0 for no effect and ±100 for the full control effect
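Cells plated overnight at 1500 cells/well, then exposed to library compounds with dopamine controls for 90 minutes at 37 degrees C. DiscoveRx reagent added for 30–60 minutes at room temperature; luminescence read, quantitative HTS format.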
B2AR arrestin – recruits beta-arrestin to the human beta2-adrenergic receptor | actives 0.02% (n = 330,000) | P07550 | beta-arrestin recruitment to beta2AR, cell-based reporter | Potency, µM (doses to about 46.1 µM), inactives show at the highest dose activation, most hits filed as activators; active = well fitted activation curve with a large enough effect; inconclusive = small, poorly fitted or top-dose-only effect;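 note: potency is the fitted concentration of half-maximal effect; 0% = DMSO controls and full agonism = EC100 isoproterenol or metaproterenol; nearly all actives have a fitted effect of over 65% in size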
Target sequence (P07550 whole entry, looked up): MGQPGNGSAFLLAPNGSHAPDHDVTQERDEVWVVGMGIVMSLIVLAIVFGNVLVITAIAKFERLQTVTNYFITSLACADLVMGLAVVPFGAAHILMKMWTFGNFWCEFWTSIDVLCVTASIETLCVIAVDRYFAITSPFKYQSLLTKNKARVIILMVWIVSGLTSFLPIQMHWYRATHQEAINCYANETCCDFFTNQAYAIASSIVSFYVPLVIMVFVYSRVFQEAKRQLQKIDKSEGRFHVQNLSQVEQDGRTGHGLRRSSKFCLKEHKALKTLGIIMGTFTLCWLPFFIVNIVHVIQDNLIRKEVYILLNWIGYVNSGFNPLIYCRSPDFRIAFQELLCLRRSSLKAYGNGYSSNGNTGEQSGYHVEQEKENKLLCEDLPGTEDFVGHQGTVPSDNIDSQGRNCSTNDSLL
TSHR antagonist – antagonists of human thyroid stimulating hormone receptor | P16473 | TSHR-expressing cells, TSH-stimulated cAMP HTRF, 2 h; stronger effect = lower value | activity change, negative = inhibition, % at 11.5 µM | actives 0.2% (n = 330,000) | AID 504810;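 active = activity change below a set negative limit, meaning inhibition stronger than a set level, cut at about -70% in these data; inconclusive = activity change between two set negative limits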; note: % is set by controls: 0 for no effect and ±100 for the full control effect
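Competitive HTRF cAMP read-out (cryptate anti-cAMP antibody, cAMP-d2; 30 min, room temperature) in freshly harvested TSHR cells. Compounds added before TSH at EC80 (4nM final), followed by 2 hours' incubation at 37 deg C.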
Numbers without * were called inactive; ! = not confirmed by another sample.

For COC(=O)c1c(-c2ccc(Cl)cc2)noc1N1CCN(c2cccc(C(F)(F)F)c2)CC1 the results were DRD3 agonist 95*.
`COC1=C(N)C(=O)c2nc(-c3nc(C(=O)O)c(C)c(-c4ccc(OC)c(OC)c4O)c3N)ccc2C1=O` gave DRD3 agonist -102, DRD3 antagonist -118*, B2AR arrestin -2% and TSHR antagonist -72*.
Screening Oc1ccc(C=Nc2ccc3ncccc3c2)c(O)c1 returned B2AR arrestin 11% and TSHR antagonist 15.
Cc1ccc(C(=O)O)cc1Nc1nc2ccccc2n2nnnc12 was read as DRD3 agonist -2.
For O=C(OCCN1CCN(c2ncc(C(F)(F)F)cc2Cl)CC1)c1ccc(Cl)cc1 the results were DRD3 agonist -11, DRD3 antagonist -83*, B2AR arrestin 0% and TSHR antagonist 1.
`Cc1ccc(NC(=O)CN2CCN(c3ccccn3)CC2)cc1S(=O)(=O)N(C)C` gave DRD3 agonist 62*, DRD3 antagonist 70, B2AR arrestin 0% and TSHR antagonist 1.
`Cc1cc(-c2ccc(C)c(S(=O)(=O)NCCCN3CCN(c4ccccc4F)CC3)c2)on1` gave DRD3 agonist 4, DRD3 antagonist -68*, B2AR arrestin 0% and TSHR antagonist 1.
CCCOc1ccc(-c2nc(N3CCN(CC)CC3)c3ccccc3n2)cc1 was read as DRD3 agonist -3, DRD3 antagonist inconclusive, B2AR arrestin 0% and TSHR antagonist 13.
CCN(CCNC(=O)C1CCCN(S(=O)(=O)c2cnc[nH]2)C1)c1ccccc1 (centres undefined) was read as DRD3 agonist 1, DRD3 antagonist 28, B2AR arrestin 0% and TSHR antagonist 3.
Screening O=[N+]([O-])c1cccc(CN2CCN(Cc3ccco3)CC2)c1 returned DRD3 agonist -23, DRD3 antagonist -75*, B2AR arrestin 0% and TSHR antagonist inconclusive.
For O=[N+]([O-])c1ccc(Sc2cccc3cccnc23)c([N+](=O)[O-])c1 the results were DRD3 agonist -13, DRD3 antagonist -55*, B2AR arrestin inconclusive and TSHR antagonist 1.
Screening Cc1cccc(C(c2sc3nc(-c4ccco4)nn3c2O)N2CCN(c3ccccc3F)CC2)c1 (centres undefined) returned DRD3 agonist -10.
Screening CC(C)c1ccc(NC(=O)C2(C)Cc3c(-c4ccc(C(N)=O)cc4)ccnc3O2)cc1 (centres undefined) returned DRD3 agonist -18 and DRD3 antagonist -54*.
O=C1c2ccccc2C(=O)N1CC1CO1 (centres undefined) was read as DRD3 agonist 63* and DRD3 antagonist -2.
For N#Cc1ccccc1Cn1c(=O)n(-c2cccc(C(F)(F)F)c2)c(=O)c2sccc21 the results were DRD3 agonist 0.
For CCOC(=O)CSC1=C(C#N)C(c2ccccc2F)C(C(C)=O)=C(C)N1 (centres undefined) the results were DRD3 agonist -1, DRD3 antagonist 10, B2AR arrestin 0% and TSHR antagonist -2.
Screening CCc1ccccc1NS(=O)(=O)c1ccc2c(c1)CCN2C(=O)C1CC1 returned DRD3 agonist 6.
For CSc1cccc(NC(=S)N(CCC(C)C)C2CCN(C(C)C)CC2)c1 the results were DRD3 agonist -16, DRD3 antagonist -85*, B2AR arrestin 0% and TSHR antagonist 8.
O=c1oc2ccc(Cl)cc2cc1-c1nc(-c2cccs2)no1 was read as DRD3 agonist -18.
For COc1cc2oc3ccc(C#Cc4ccc(N)cc4)cc3c(=O)c2cc1OC the results were DRD3 agonist 25 and DRD3 antagonist 53.
For Cc1ccccc1C1CC(=O)Nc2ccc3ccccc3c21 (centres undefined) the results were DRD3 agonist 0.
`CCCCn1nnnc1C1(C)CCC(=O)N1CCCn1ccnc1` (centres undefined) gave DRD3 agonist -13 and DRD3 antagonist -106*.
`Cc1ccc(C2C=C(c3ccccc3)Nc3nc(NS(=O)(=O)c4ccccc4)nn32)cc1` (centres undefined) gave DRD3 agonist 7.
COc1ccccc1CNc1nc(NCc2ccc3occc3c2)c2sccc2n1 was read as DRD3 agonist 5 and DRD3 antagonist 16.
For COCCCNCCCCSc1ccc(Cl)cc1 the results were DRD3 agonist -37, DRD3 antagonist inconclusive, B2AR arrestin 0% and TSHR antagonist 5.
`N#Cc1ccc(OCC(O)CN2CCN(CC(O)COc3ccc(C#N)cc3)CC2)cc1` (centres undefined) gave DRD3 agonist -9, DRD3 antagonist -12, B2AR arrestin 1% and TSHR antagonist 6.
For O=S1(=O)N=C(Nc2cccc(C(F)(F)F)c2)c2ccccc21 the results were DRD3 agonist -22.
Screening Cc1ccc(C)c(S(=O)(=O)c2nnn3c2nc(N2CCCC2)c2sccc23)c1 returned DRD3 agonist 5.
`CN=c1scc(-c2cccs2)n1/N=C/c1ccc(O)c(O)c1O` gave DRD3 agonist 170*, DRD3 antagonist 3, B2AR arrestin 0% and TSHR antagonist -23.
Screening Cc1cc(C)c(OCCCCN(C)Cc2ccccc2)c(C)c1 returned DRD3 agonist -22, DRD3 antagonist inconclusive, B2AR arrestin 0% and TSHR antagonist 5.
`Nc1ccn(CC(=O)NCCCc2ccccc2)c(=O)n1` gave DRD3 agonist -8, DRD3 antagonist -20, B2AR arrestin 0% and TSHR antagonist -4.
O=C(COC(=O)c1c2c(nc3ccccc13)/C(=C\c1cccs1)CCC2)Nc1ccccc1 was read as DRD3 agonist 38*, DRD3 antagonist 43, B2AR arrestin 0% and TSHR antagonist 26.
CC1(C(=O)OCC(=O)Nc2cccc(S(=O)(=O)NC3=NCCCCC3)c2)CC1(Cl)Cl (centres undefined) was read as DRD3 agonist 45*, DRD3 antagonist 1, B2AR arrestin 0% and TSHR antagonist 5.
`COc1ccc(CNCC(O)(c2ccc(Cl)cc2)c2ccc(Cl)cc2)cc1` gave DRD3 agonist 0, DRD3 antagonist 6, B2AR arrestin 0% and TSHR antagonist -8.
COc1cc2c(cc1OC)CN(C(=O)c1cc(COc3ccccc3SC)on1)CC2 was read as DRD3 agonist 3 and DRD3 antagonist 7.
`CCC(=O)O[C@H]1CC[C@H]2[C@@H]3CCc4cc(O)ccc4[C@H]3CC[C@]12C` gave DRD3 agonist 17.
Screening Cn1c(CN2CCCC2)nc2cc(NS(=O)(=O)c3ccc(Cl)cc3)ccc21 returned DRD3 agonist -19, DRD3 antagonist -104*, B2AR arrestin -1% and TSHR antagonist -6.
For COc1ccc(C[C@H]2CN3C(=NC[C@@H]3Cc3ccccc3)N2CCNC(=O)CCC2CCCCC2)cc1 the results were DRD3 agonist -32, DRD3 antagonist -62*, B2AR arrestin 0% and TSHR antagonist 3.
Screening COc1cc(C(=O)N/N=C/c2ccsc2C)cc(OC)c1OC returned DRD3 agonist -12, DRD3 antagonist -53*, B2AR arrestin 0% and TSHR antagonist -1.
For COc1ccc(C(CNC(=O)C(C)c2ccc3cc(OC)ccc3c2)N(C)C)cc1 (centres undefined) the results were DRD3 agonist -12, DRD3 antagonist -76*, B2AR arrestin -1% and TSHR antagonist -1.
